Source: PubChem (several laboratories)
TROY NFkB inh: inhibitors of TROY-driven NF-kB signaling, primary screen, Q293 LMP1-TROYcd cells, NF-kB luciferase, uHTS; Q293 LMP1-TROYcd NF-kB luciferase reporter, 4 h; inhibition, % at 10 µM; 360,000 tested, 0.98% active; AID 1347056, 2019;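 active = compounds whose plate-normalised and pattern-corrected inhibition of the luciferase reporter signal at the single screening dose is 50% or more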
TWEAK-Fn14 inh: inhibitors of TWEAK-Fn14 signaling, primary screen, luciferase reporter cells, uHTS; inhibition, % at 10 µM; TWEAK-stimulated Fn14 reporter cells, luciferase luminescence, 8 h; 360,000 tested, 2% active; in the data active = inhibition above about 50%
MITF act: activators of MITF-driven TRPM1 promoter reporter, primary screen, cell-based, SK-MEL-5, luciferase, single point | SK-MEL-5 TRPM1-promoter luciferase, 24 h; % of positive control, neutral wells = 0 | activation, % at 12.5 µM | 300,000 tested, 0.75% active;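 active = mean activation of at least 80% with every replicate also reaching 80%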;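 note: 0% = neutral control wells and 100% = parthenolide positive control wells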
MITF TRPM1 inh: inhibitors of MITF-dependent TRPM1 promoter reporter, primary screen, cell-based, SK-MEL-5, single point, luciferase; 330,000 tested, 0.83% active; SK-MEL-5 TRPM1 promoter luciferase, 24 h; inhibition, % at 12.5 µM;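 active = mean inhibition across replicates of 60% or more, whatever share of single replicates reaches that level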
LMP1 NFkB inh: EBV LMP1-driven NF-kappaB luciferase reporter inhibitors, primary screen, cell-based, luminescence, single point; LMP1-induced NF-kappaB luciferase reporter cells; inhibition, % at 12.5 µM; AID 504558, 2011; 350,000 tested, 0.69% active; in the data active = inhibition above about 41%;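 note: 0% = neutral control wells and 100% = reference inhibitor control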
LGR2 inh: inhibitors of bursicon-induced LGR2 CRE-luciferase signal, primary screen, cell-based, HEK293, CRE-luciferase reporter, bursicon stimulation; bursicon-stimulated, 4 h; inhibition, % at 9.99 µM; AID 720647, 2013; 380,000 tested, 0.35% active;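 active = drop in luminescence signal, shown as inhibition above about 50% in the replicate tests, limit read from the data, passing the limit was not always enough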;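 note: agonist challenge used bursicon conditioned medium at about half maximal strength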
An asterisk follows results filed as active; u = inconclusive; x = no result given. Only some compounds are listed: those with a hit (about 3% of all), similar ones and a draw of the others.

SMILES	TROY NFkB inh	TWEAK-Fn14 inh	MITF act	MITF TRPM1 inh	LMP1 NFkB inh	LGR2 inh
CCCc1ccc(OCc2nc(-c3ccc(NC(=O)c4ccco4)cc3)no2)cc1	-27	-47	69	-79	-20	x
COc1ccc2c3c(n(C)c2c1)[C@@H](CO)N(C(=O)Nc1ccc(F)cc1)CC31CN(C(=O)NC2CCCC2)C1	x	x	x	x	x	14
CC(C)Oc1cccc(C(=O)NC(=S)Nc2ccccc2)c1	67*	59*	75	-79	-42	-44
COc1ccc([C@H]2CC(=O)C=C(c3ccc4[nH]ccc4c3)C2)cc1OC	53*	-23	13	-11	-4	-30
O=C(NCc1ccccc1F)C1CC(=O)N(c2ccc3c(c2)OCCO3)C1 (stereo unspecified)	-2	8	8	-2	0	7
COc1ccc2c(c1)[nH]c(=O)c1sc3ccccc3c12	0	-50	-15	16	-34	x
CCN1CCN(c2cc(C)c3cc(NC(=S)N4CCN(c5ccc(F)cc5)CC4)ccc3n2)CC1	26	-4	-84	85*	-9	-8
C=CCNc1nc(-c2ccc3c(c2)OCCO3)cs1	-22	-17	29	-25	-33	-40
C/C=C/c1ccc2c(c1)O[C@@H](CN(C)C(=O)C1CCC1)[C@@H](C)CN([C@H](C)CO)S2(=O)=O	x	x	x	x	x	-7
CC(=O)N[C@@H]1CC[C@H](CCNC(=O)C2CC2)O[C@H]1CO	x	x	x	x	x	-19
COc1ccc(-c2csc(NC(=O)c3ccccc3NS(=O)(=O)c3ccc(F)c(F)c3)n2)cc1	69*	74*	-76	77*	u	46
COC(=O)c1ccc(COc2ccccc2/C=C(\C#N)C(=O)Nc2c(C)cc(C)cc2C)cc1	20	68*	-9	8	15	45
N#Cc1ccsc1NC(=O)CSc1ncn[nH]1	-9	8	11	-8	-16	-1
O=C(N/N=C/c1cc2c(cc1Br)OCO2)c1ccccn1	-39	-11	x	x	x	-26
Cc1ccc(C)c(NS(=O)(=O)c2ccc(NC(=O)CSc3ccc(Cl)cc3)cc2)c1	5	-11	-10	5	4	-12
CC(Sc1nn(-c2ccc(F)cc2)c(=S)s1)C(=O)c1c(N)n(C)c(=O)n(C)c1=O (stereo unspecified)	30	15	20	-19	12	3
COC(=O)c1cccc(COC(=O)c2ccccc2NC(=O)c2ccco2)c1	-32	3	x	-5	51*	x
O=c1oc(CCCO)cc2ccc(C#CC3(O)CCCCC3)cc12	-58	-8	48	-45	-13	-22
Cc1ccc2c(c1)C1CN(C)CCC1N2C(=O)c1cccc(S(=O)(=O)N(C)C)c1 (stereo unspecified)	67*	2	-3	4	9	-21
COc1ccc(-c2cc(C(=O)N3CCN(c4ccccc4OC)CC3)no2)cc1	7	50	-3	5	3	40
O=C(O)c1cccc(N/N=C/c2ccc(-c3ccccc3)cc2)c1	-104	-15	-24	24	8	14
Cc1cc(-c2ccc(F)cc2)nc2cc(C(N)=O)nn12	5	12	-4	9	5	-1
COc1ccc2[nH]c(-c3ccc(C)cc3)cc(=O)c2c1	42	75*	-47	51	43*	x
O=C(CSc1ncnc2c(-c3ccc(Cl)cc3)nsc12)c1ccccc1	57*	40	-3	5	-5	-3
CC(C)(C)c1ccc(C(=O)NCCC(=O)Nc2ccc3c(c2)OCCO3)cc1	65*	67*	14	-11	10	-7
SMILES	TROY NFkB inh	TWEAK-Fn14 inh	MITF act	MITF TRPM1 inh	LMP1 NFkB inh	LGR2 inh
Cc1nnc(SCC(=O)Nc2ccc([N+](=O)[O-])cc2)n1C	2	-23	3	-2	-4	16
Cc1ccc(C(=O)Nc2ccc(Br)c(C(F)(F)F)c2)cc1	20	40	84*	-89	-40	x
O=[N+]([O-])c1ccc(N/N=C/c2cccc(O)c2)cc1	51*	-69	58	-50	9	-125
O=C1c2cccc3cccc(c23)C(=O)N1c1nccs1	-22	5	5	-3	-3	x
Cc1cccc(-n2c(O)c(C=Nc3ccc4c(c3)OCO4)c3ccccc3c2=O)n1	-9	17	x	0	-3	x
COC(=O)C1=C(CN2CCCc3ccccc32)NC(=O)NC1c1ccc(F)cc1 (stereo unspecified)	64*	85*	-87	87*	37	17
O=C(N/N=C/c1ccc(Cl)c([N+](=O)[O-])c1)c1ccc2c(c1)OCCO2	-22	-4	12	-9	11	-23
Cc1ccc(Sc2ccc(/C=C3/C(=O)NN(c4ccccc4)C3=O)o2)cc1	-12	89*	6	-3	2	-5
C=CCc1c(OC(C)=O)c2ccccc2n(C)c1=O	14	55*	-15	13	-10	14
CCCNC(=O)C[C@H]1C[C@H]2c3cc(NS(C)(=O)=O)ccc3O[C@H]2[C@@H](CO)O1	x	x	x	x	x	4
COc1ccc(OC)c(-n2c(-c3ccccc3)n[nH]c2=S)c1	-4	3	-23	24	-1	x
OC(c1ccccc1)c1ccncc1 (stereo unspecified)	-4	-1	2	0	6	15
Brc1ccc2[nH]c3c(c2c1)CCC3	9	-53	4	-3	-2	x
COc1cccc2cc(NC(=O)C3CCCCC3)c(=O)oc12	-23	-21	110*	-113	-30	-50
COc1ccc(NC(=S)N/C(=N/CS(=O)(=O)c2ccccc2)c2ccccc2)cc1	-19	52*	21	-26	-6	-48
O=S(=O)(Cc1cc(-c2ccccc2Cl)no1)c1ccccc1	-35	-33	90*	-91	-25	-61
CCOc1cc(/C=C2\CN(C)C/C(=C\c3ccc(O)c(OCC)c3)C2=O)ccc1O	28	104*	-102	102*	-109	4
Cc1nc(C)c(-c2csc(Nc3ccc(Cl)cn3)n2)s1	8	57*	x	x	3	-33
C[C@@H]1CN([C@@H](C)CO)C(=O)c2cc(NC(=O)CCCCCC(=O)Nc3ccccc3N)ccc2O[C@H]1CN(C)S(=O)(=O)c1ccc(F)cc1	x	x	x	x	x	22
CCNC(=O)C[C@@H]1CC[C@H]2[C@H](COc3ccc(NC(=O)c4ccccc4)cc3C(=O)N2C)O1	x	x	x	x	x	3
O=C(CSc1nc2ccccc2c(=O)n1Cc1ccco1)NCc1ccccc1	13	-1	-9	9	-6	x
COCCn1c(COc2ccc(C)cc2)nc2ccccc21	x	65*	34	-30	-9	x
N/C(=N\OC(=O)c1ccc(Cl)cc1Cl)c1ccccn1	80*	100*	-34	33	56*	93*
O=C(Cn1cncn1)N/N=C/c1ccc(Cl)cc1	-16	-3	14	-10	-3	-4
